Compound activity: PubChem BioAssay, several laboratories
Sampled rows, rich in hits. Any-hit rate of the full collection: about 2%.
Granule exo inh: blocks lytic granule exocytosis; 360,000 tested, 0.66% active; inhibition, % at 10 µM; TALL-104 LAMP-1 surface exposure, flow cytometry; cells stimulated with thapsigargin and PMA;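 active = inhibition above about 55%, limit read from the data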
Rev-erbA mod: modulators of human Rev-erb alpha DNA binding. P20393. AID 1259318. 370,000 tested, 0.79% active. Rev-erbα–FITC-DNA binding, fluorescence polarization, 90 min. activity, % at 10 µM;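 active = activity above about 14%, limit read from the data; passing the limit was not always enough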
PG9 Ab binder: small molecules binding HIV-1 gp120 antibody PG9; AID 624416; 360,000 tested, 0.43% active; TR-FRET gp120-PG9 antibody binding; inhibition, % at 6.7 µM; in the data active = inhibition above about 8.5%
VLA-4 inh: inhibition in a human VLA-4 binding assay. inhibition, % (about 7 µM as worked out from the volumes in the protocol). P13612. AID 2557. VLA-4 expressing cells, ligand binding flow cytometry. 330,000 tested, 0.2% active; in the data active = inhibition above about 50%
ABCB6 inh MLPCN: blocks the human ABCB6 transporter; Q9NP58; K562-ABCB6 porphyrin accumulation, flow cytometry, 1 h; hits give low values; fluorescence ratio to DMSO, % at 10 µM; 360,000 tested, 0.19% active;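 active = fluorescence ratio to DMSO below 75%, the collection mean minus 3 SD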;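 also: signal is porphyrin accumulated inside mitochondria; lower ratio means ABCB6 inhibition with less porphyrin fluorescence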
Rev-erbA confirm: Rev-erb alpha (human) modulation, hit confirmation. activation, % at 25 µM. AID 1259319. 3,000 tested, 61% active. shares compounds with Rev-erbA mod. Rev-erb alpha FITC-DNA binding, fluorescence polarization, 90 min;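 active = activation at or above a set limit, or at least 3 SD above the negative control mean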
RORg counter: affects RORgamma DNA binding in a Rev-erb alpha counter-screen; purified RORgamma protein-FITC-DNA binding, fluorescence polarization; AID 1259320; IC50, µM; 910 tested, 8% active; shares compounds with Rev-erbA mod;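 active = Compounds whose fitted half-maximal concentration for disrupting protein-DNA binding is below 10 micromolar; the record names Rev-erb in its text, so the target is in doubt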
A number is an active result; n = inactive; u = inconclusive; x = not tested or not shown.

SMILES	Granule exo inh	Rev-erbA mod	PG9 Ab binder	VLA-4 inh	ABCB6 inh MLPCN	Rev-erbA confirm	others
COc1cc2c3nnc(-c4ccccc4)c-3cn(Cc3ccccc3F)c2cc1OC	x	n	n	n	x	x
CCCCOc1ccc(C(=O)n2ccc3ccc(-c4ccc5ccn(Cc6cccc(C(=O)OC)c6)c5c4)cc32)cc1	x	36.6	x	x	x	20.9
N/C(=N\C(=O)OCc1ccccc1)N(CC#CC1=CCCCC1)CC1CC1	x	n	x	x	x	x
N=c1ccn2c(n1)O[C@@H]1[C@@H](O)[C@H](CO)O[C@@H]12	x	n	x	x	x	x
CCC(=O)Nc1sc(C(=O)Nc2ccccc2F)c(C)c1C(=O)OC	n	n	n	n	n	x
CC(C)(C)OC(=O)/C=C/[C@H](CCCCl)Sc1ccc(C(C)(C)C)cc1	x	n	x	x	x	x
O=c1[nH]c(CCl)nc2cc(-c3ccc(F)cc3)sc12	n	n	n	n	n	x
c1ccc(CCNc2nc3ccccc3n3nnnc23)cc1	n	49	n	n	n	30
CCCNC(=O)N1[C@@H](CO)[C@H](c2ccc(C3=CCCC3)cc2)[C@@H]1CN(CC)S(=O)(=O)c1ccccc1[N+](=O)[O-]	x	n	x	x	x	x
COc1ccc(C(=O)Nc2ccc(-c3ccc(NC(=O)c4ccc(OC)cc4)c(OC)c3)cc2OC)cc1	n	29	n	x	n	n
Cc1ccccc1Oc1ncnc2oc(-c3ccccc3)cc12	n	n	n	n	n	x
CC(C)c1[nH]nc2c1C(c1ccccc1)NC2=O (configuration not stated)	x	n	n	x	x	x
C=CCN1C(=O)[C@@H](CC(=O)N2CCN(C(=O)c3ccco3)CC2)[C@]2(C(=O)OCC)CCCCC/C=C/12	x	n	x	x	x	x
COc1cccc(/C=C2\CC3(OC(=O)C4CCCCC4)CCCN2C3)c1 (configuration not stated)	x	n	x	x	x	x
Clc1ccc(Oc2ncnc3oc(-c4ccccc4)cc23)cc1	n	37.4	n	n	n	18.3
CC(C)NC(=O)CSCc1cccc(Br)c1	n	n	n	n	n	x
CN(C)c1ncnc2c1ncn2[C@H]1CN(Cc2cccs2)C[C@@H](CO)O1	n	23.9	n	x	n	n
Cc1cc2oc(=O)cc(CN(C)Cc3ccccc3F)c2cc1Cl	n	n	n	n	n	x
N#Cc1ccc(Cn2ccc3ccc(-c4ccc5ccn(Cc6ccc(C#N)cc6)c5c4)cc32)cc1	x	n	x	x	x	x
COc1ccc(Oc2c(Cl)cnn(CC(=O)C(c3ccccc3)c3ccccc3)c2=O)cc1	x	77.9	x	x	x	57.0	RORg counter=n
N#Cc1c2ncn(CC(=O)c3ccc(Br)cc3)c(=O)c2c2n1CCC2	u	16.9	n	n	n	n
Cc1ccccc1Nc1nn2c(=O)c3ccc(C(=O)N4CCCC(C)C4)cc3nc2s1 (configuration not stated)	n	n	n	x	n	x
CCCCCCCCCCC(=O)NNC(=O)c1c(O)c2ccccc2n(CC)c1=O	x	x	x	n	x	x
COc1cc(C(=O)Nc2nc3ccc4nc(C)sc4c3s2)cc(OC)c1OC	n	115.1	n	n	n	n
Cc1cc(N2CCN(C(=O)OC(C)(C)C)C[C@H]2C)ccc1Br	x	14.8	n	x	x	n
SMILES	Granule exo inh	Rev-erbA mod	PG9 Ab binder	VLA-4 inh	ABCB6 inh MLPCN	Rev-erbA confirm	others
COc1ccc(-c2ccc(-c3noc(-c4ccccc4F)n3)c(OC)n2)cc1	n	38.0	n	x	n	38.8	RORg counter=n
C[C@@H](N)C(=O)Nc1ccc(Cl)cc1C(=O)c1ccc[nH]1	x	n	x	x	x	x
COc1ccc(C(=O)NC(=S)Nc2ccc3c(c2)Cc2ccccc2-3)cc1	n	24.4	n	n	n	n
CCC(=O)Nc1sc(C(=O)Nc2ccccc2OC)c(C)c1C(=O)OC	n	42	n	n	n	n
Cc1ccccc1Cn1cc(NC(=O)c2cc(-c3cccs3)on2)cn1	n	20	n	n	n	n
COc1cccc(NC(=O)n2ccc3ccc(-c4ccc5cc[nH]c5c4)cc32)c1	x	n	x	x	x	x
CCCOc1cccc(-c2nnc(NC(=O)c3ccco3)s2)c1	n	23	n	n	n	n
O=C(Nc1ccc(Cl)cc1)C1CCCN1S(=O)(=O)c1cccnc1 (configuration not stated)	x	n	x	x	x	x
CCCCCCCCN1C(=O)[C@@H](CC(=O)NCC2CCCCC2)C[C@@]2(C(=O)OC)C1=C[C@H](C(C)C)O[C@@H]2C1CC1	x	n	x	x	x	x
O=C(CCc1ccccc1)N[C@H]1/C(=N/O)CCC[C@]12C(=O)N(Cc1ccccc1)c1ccccc12	x	n	x	x	x	x
